The text below walks through data of PubChem BioAssay (Tox21).

SMILES strings stand for the structures. Unmarked numbers belong to inactive results. Inconclusive results are not listed. Active and inactive are the calls of the source. Calls come from the whole dose curve; as a rule, active = well fitted curve in the direction sought with a large enough effect in the repeat runs; inconclusive = weak or mixed curves; inactive = no such curve, though single readings can be large; an effect the other way counts as inactive or inconclusive.

The nature of test [1]: Caspase-3/7 induction in CHO-K1 cells by small molecules, qHTS cell viability counter screen (AID 1346979). Note: nearly all actives have a fitted effect of over 35% in size. The gist of the method:
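CellTiter-Fluor viability check, qHTS format: wild-type CHO-K1, 16hr compound treatment, 1hr reagent incubation, fluorescence read.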
Background: qHTS replaces the single test concentration by a dilution series.

Test [2] can be described thus: Caspase-3/7 induction in CHO-K1 cells by small molecules, qHTS assay (AID 1346980). Note: nearly all actives have a fitted effect of over 15% in size. A digest of the protocol: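 Wild-type CHO-K1 cells exposed to compounds for 17hr at 37 C, 5% CO2. Caspase-3/7 activity then measured by Caspase-Glo 3/7 luminescence after 30min at room temperature.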
Test [3] is described as follows: Caspase-3/7 induction in HepG2 cells by small molecules, qHTS cell viability counter screen (AID 1346981). Note: series mostly up to about 92 µM; nearly all actives have a fitted effect of over 30% in size. A digest of the protocol: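 Fluorescence read-out of live-cell protease activity (CellTiter-Fluor) after 1 hr with reagent. This was measured in the same wells as the caspase-3/7 luminescence, on HepG2 cells exposed to DMSO-dissolved compounds for 16 hr at 37 C.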

The target in test [4] is Nuclear receptor subfamily 1 group I member 2 (Rattus norvegicus) (UniProt Q9R1A7). The experiment in a line: Rat pregnane X receptor (rPXR) activation by small molecules, qHTS assay (AID 1346983). Note: nearly all actives have a fitted effect of over 20% in size. The conditions noted are these: rPXR luciferase reporter cells, One-Glo luminescence, 24 h; max activation: stronger effect = higher value. A digest of the protocol: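 Cell-based rPXR activation assay: rPXR cells, 2,000 per well, rested 5hr at 37 C, then exposed to compounds in DMSO for 24 hr at 37 C. Luciferase activity read by One-Glo luminescence after 30 min at room temperature.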
Nuclear receptor subfamily 1 group I member 2 (Rattus norvegicus), sequence (Q9R1A7 whole entry, looked up): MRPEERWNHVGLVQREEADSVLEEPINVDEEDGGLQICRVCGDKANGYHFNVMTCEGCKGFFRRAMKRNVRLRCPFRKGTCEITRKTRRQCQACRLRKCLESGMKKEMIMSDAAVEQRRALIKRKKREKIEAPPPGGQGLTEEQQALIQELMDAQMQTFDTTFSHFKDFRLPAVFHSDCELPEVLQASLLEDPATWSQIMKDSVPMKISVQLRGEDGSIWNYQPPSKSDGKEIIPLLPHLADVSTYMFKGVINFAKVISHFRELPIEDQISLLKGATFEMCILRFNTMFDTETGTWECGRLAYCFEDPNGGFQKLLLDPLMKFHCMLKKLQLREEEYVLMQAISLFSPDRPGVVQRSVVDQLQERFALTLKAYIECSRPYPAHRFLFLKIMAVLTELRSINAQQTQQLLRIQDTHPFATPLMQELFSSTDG

Test [5] has as its target Cytochrome P450 2D6 (Homo sapiens) (UniProt P10635). As to the kind of experiment: Cytochrome P450 Family 2 Subfamily D Member 6 (CYP2D6) small molecule antagonists: luciferase reporter qHTS assay (AID 1671196). For activity change, negative = inhibition: series mostly up to about 120 µM. Note: nearly all actives have a fitted effect of over 50% in size. Note: potency is the fitted concentration of half-maximal effect. The gist of the method: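 Luminogenic proluciferin substrate, CYP2D6 enzyme; 10 min RT preincubation with compound, NADPH regeneration system added, 1 h RT. Stop/detection reagent, 20 min RT, luminescence read (RLU). Signal proportional to CYP activity.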
For orientation: Reporter assays use an easily measured gene product as a stand-in for the process of interest.

Test [6] has as its target Cytochrome P450 2C19 (Homo sapiens) (UniProt P33261). As to the kind of experiment: Cytochrome P450 Family 2 Subfamily C Member 19 (CYP2C19) small molecule antagonists: luciferase reporter qHTS assay (AID 1671197). For activity change, negative = inhibition: series mostly up to about 120 µM. Note: nearly all actives have a fitted effect of over 65% in size. Note: potency is the fitted concentration of half-maximal effect. The gist of the method:
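First, compounds are pinned into enzyme-substrate mix and held 10 min at room temperature. Second, NADPH regeneration solution is added and plates incubate 1 h at 37C. Third, detection reagent is added and luminescence read after 20 min.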

Test [7] concerns the target Cytochrome P450 2C9 (Homo sapiens) (UniProt P11712). The experiment in a line: Cytochrome P450 Family 2 Subfamily C Member 9 (CYP2C9) small molecule antagonists: luciferase reporter qHTS assay (AID 1671198). For activity change, negative = inhibition: series mostly up to about 120 µM. Note: nearly all actives have a fitted effect of over 50% in size. Note: potency is the fitted concentration of half-maximal effect. The gist of the method: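 P450-Glo proluciferin substrate with CYP2C9 enzyme; 10 min RT preincubation, then NADPH regeneration 1 h at 37C; luciferin detection reagent 20 min RT, luminescence in relative luminescence units.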

In test [8] the target is Voltage-gated inwardly rectifying potassium channel KCNH2 (Homo sapiens) (UniProt Q12809). The experiment in a line: Human Ether-a-go-go-Related Gene (hERG) channel small molecule antagonists: fluorescence cell-based qHTS assay (AID 1671200).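 Note: hERG-expressing U2OS cells given a thallium stimulus after FluxOR II dye loading; series mostly up to about 77 µM; nearly all actives have a fitted effect of over 50% in size.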 The gist of the method: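 Kinetic two-minute fluorescence traces, sampled at 1 s, were collected following thallium stimulus of U2OS cells (1000 per well) that had been cultured overnight at 37 C and loaded with FluxOR II.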
Voltage-gated inwardly rectifying potassium channel KCNH2 (Homo sapiens), sequence (Q12809 whole entry, looked up): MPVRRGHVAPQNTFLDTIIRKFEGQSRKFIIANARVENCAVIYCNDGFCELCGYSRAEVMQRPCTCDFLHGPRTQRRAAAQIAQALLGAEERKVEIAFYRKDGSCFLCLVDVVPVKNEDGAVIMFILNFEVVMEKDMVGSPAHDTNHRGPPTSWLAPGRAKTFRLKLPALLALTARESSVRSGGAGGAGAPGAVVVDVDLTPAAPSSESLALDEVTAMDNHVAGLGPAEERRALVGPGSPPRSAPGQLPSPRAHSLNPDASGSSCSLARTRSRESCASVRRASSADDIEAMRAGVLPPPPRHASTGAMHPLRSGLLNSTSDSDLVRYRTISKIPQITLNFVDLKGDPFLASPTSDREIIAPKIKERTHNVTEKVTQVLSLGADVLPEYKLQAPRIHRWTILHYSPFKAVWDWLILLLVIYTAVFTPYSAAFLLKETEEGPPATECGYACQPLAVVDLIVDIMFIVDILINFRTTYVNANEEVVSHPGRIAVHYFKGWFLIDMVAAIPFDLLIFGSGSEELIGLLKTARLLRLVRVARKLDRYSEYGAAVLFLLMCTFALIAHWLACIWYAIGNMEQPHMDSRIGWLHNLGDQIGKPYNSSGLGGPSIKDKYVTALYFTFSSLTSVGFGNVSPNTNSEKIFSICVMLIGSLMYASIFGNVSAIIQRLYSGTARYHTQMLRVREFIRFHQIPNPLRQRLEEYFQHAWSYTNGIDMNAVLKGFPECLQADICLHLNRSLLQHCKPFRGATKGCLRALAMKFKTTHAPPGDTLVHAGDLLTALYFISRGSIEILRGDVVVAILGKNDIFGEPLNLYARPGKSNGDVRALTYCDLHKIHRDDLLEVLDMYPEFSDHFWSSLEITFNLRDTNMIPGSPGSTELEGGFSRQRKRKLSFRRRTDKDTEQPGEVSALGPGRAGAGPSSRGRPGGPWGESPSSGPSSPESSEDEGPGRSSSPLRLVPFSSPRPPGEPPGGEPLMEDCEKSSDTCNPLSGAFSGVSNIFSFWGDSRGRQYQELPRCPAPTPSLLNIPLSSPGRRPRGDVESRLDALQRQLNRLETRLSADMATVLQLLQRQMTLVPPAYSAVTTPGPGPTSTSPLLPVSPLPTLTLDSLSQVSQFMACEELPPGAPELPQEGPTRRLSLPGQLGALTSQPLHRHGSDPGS
A general note: Block of hERG is tested as a sign of cardiac risk.

Test [9] has as its target Cytochrome P450 3A4 (Homo sapiens) (UniProt P08684). As to the kind of experiment: Cytochrome P450 Family 3 Subfamily A Member 4 (CYP3A4) small molecule antagonists: luciferase reporter qHTS assay (AID 1671201). Note: series mostly up to about 120 µM; nearly all actives have a fitted effect of over 50% in size. A digest of the protocol: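 Proluciferin-to-luciferin conversion by CYP3A4, NADPH-regenerated, 1 h RT; luminescence read as RLU. Ketoconazole as control.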
Test [10] deals with Cytochrome P450 1A2 (Homo sapiens) (UniProt P05177). As to the kind of experiment: Cytochrome P450 Family 1 Subfamily A Member 2 (CYP1A2) small molecule antagonists: luciferase reporter qHTS assay (AID 1671199). For activity change, negative = inhibition: series mostly up to about 120 µM. Note: nearly all actives have a fitted effect of over 50% in size. Note: potency is the fitted concentration of half-maximal effect. A digest of the protocol:
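Luminescence readout (relative luminescence units) after luciferin detection reagent, 20 min RT. Preceded by 1 h room-temperature CYP1A2 reaction with NADPH regeneration solution following 10 min compound preincubation with enzyme and proluciferin substrate. Furafylline positive control.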

Test [11] has as its target Nuclear receptor subfamily 1 group I member 2 (Homo sapiens) (UniProt O75469). The experiment in a line: Human pregnane X receptor (PXR) small molecule agonists, qHTS assay (AID 1346982). Note: nearly all actives have a fitted effect of over 35% in size. Note: potency is the fitted concentration of half-maximal effect. The gist of the method:
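HepG2 PXR-Luc reporter line, 5% charcoal-stripped FBS; 5 hr pre-incubation, compound (DMSO) 24 hr at 37 C/5% CO2; ONE-Glo 30 min RT; luminescence read-out.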

Test [12] has the same target. As to the kind of experiment: CYP3A4 induction through human pregnane X receptor (PXR) by small molecules, qHTS assay (AID 1346984). Note: nearly all actives have a fitted effect of over 40% in size. A digest of the protocol:
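HepG2-derived DPX-2 line carrying PXR plus a CYP3A4-promoter luciferase reporter; cells plated 5 hr, compound-exposed 24 hr at 37C. CYP3A4 activity probed with 3uM (final) Luciferin-IPA for 3hr, then luciferase read after One-Glo.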

Test [13] shares this target. The experiment in a line: Human pregnane X receptor (PXR) activation by small molecules, qHTS assay (AID 1346985). Note: nearly all actives have a fitted effect of over 40% in size. The gist of the method:
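DPX-2 cells (HepG2 co-transfected with a PXR response element and a CYP3A4-promoter luciferase construct) were seeded at 2,000 per well, rested 5 hr at 37C, then exposed to DMSO-dissolved compounds for 24 hr. Activation was read as luciferase luminescence.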
% is set by controls: 0 for no effect and ±100 for the full control effect.

Cytochrome P450 2C9 (Homo sapiens), sequence (P11712 whole entry, looked up): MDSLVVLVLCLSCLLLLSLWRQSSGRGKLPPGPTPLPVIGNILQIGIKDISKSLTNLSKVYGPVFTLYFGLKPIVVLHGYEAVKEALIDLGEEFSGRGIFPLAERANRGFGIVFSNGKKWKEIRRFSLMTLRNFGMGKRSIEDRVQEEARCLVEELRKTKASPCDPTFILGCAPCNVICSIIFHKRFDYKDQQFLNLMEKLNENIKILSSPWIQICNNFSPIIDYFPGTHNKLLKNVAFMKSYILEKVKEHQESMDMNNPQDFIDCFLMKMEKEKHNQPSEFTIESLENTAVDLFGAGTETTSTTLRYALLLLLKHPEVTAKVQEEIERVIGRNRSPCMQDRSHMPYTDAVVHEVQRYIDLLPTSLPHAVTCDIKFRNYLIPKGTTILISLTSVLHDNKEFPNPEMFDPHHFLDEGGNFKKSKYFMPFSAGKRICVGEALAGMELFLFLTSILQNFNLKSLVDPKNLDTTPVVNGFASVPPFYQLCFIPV
Cytochrome P450 1A2 (Homo sapiens), sequence (P05177 whole entry, looked up): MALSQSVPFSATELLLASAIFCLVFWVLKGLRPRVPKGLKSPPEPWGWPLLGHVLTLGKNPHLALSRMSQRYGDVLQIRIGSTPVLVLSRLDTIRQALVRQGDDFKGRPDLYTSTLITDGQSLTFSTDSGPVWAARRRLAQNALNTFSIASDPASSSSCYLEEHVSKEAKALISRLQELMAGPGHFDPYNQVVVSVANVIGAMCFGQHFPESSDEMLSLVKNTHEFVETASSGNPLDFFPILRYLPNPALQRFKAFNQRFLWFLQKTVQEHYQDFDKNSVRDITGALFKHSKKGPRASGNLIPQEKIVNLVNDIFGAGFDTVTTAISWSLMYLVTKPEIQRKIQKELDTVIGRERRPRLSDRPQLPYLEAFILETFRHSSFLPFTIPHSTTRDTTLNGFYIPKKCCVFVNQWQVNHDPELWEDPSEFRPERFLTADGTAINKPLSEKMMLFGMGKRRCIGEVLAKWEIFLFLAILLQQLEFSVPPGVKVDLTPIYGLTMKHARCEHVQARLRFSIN
Cytochrome P450 2D6 (Homo sapiens), sequence (P10635 whole entry, looked up): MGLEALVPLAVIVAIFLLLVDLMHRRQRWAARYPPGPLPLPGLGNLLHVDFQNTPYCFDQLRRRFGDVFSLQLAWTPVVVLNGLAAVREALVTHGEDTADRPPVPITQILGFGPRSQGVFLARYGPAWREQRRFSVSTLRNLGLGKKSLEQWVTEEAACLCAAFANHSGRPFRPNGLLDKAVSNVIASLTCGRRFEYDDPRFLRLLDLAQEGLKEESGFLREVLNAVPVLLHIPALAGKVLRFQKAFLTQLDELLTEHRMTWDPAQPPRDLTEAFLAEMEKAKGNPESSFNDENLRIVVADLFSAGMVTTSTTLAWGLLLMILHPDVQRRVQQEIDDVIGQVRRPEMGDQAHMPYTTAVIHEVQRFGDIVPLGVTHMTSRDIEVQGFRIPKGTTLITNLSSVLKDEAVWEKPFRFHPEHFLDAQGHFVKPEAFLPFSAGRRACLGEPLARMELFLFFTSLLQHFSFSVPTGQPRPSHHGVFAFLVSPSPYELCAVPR
Nuclear receptor subfamily 1 group I member 2 (Homo sapiens), sequence (O75469 whole entry, looked up): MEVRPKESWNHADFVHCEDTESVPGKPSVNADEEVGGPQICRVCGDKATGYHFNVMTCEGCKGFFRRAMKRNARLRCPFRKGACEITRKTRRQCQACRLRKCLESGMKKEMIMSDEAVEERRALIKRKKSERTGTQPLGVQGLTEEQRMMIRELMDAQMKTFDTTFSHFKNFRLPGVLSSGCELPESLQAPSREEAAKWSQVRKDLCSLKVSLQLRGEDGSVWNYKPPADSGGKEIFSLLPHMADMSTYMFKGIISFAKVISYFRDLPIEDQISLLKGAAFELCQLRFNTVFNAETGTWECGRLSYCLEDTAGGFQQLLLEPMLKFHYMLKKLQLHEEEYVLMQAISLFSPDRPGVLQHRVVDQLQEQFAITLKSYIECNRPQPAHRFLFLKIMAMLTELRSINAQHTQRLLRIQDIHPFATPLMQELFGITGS
Cytochrome P450 2C19 (Homo sapiens), sequence (P33261 whole entry, looked up): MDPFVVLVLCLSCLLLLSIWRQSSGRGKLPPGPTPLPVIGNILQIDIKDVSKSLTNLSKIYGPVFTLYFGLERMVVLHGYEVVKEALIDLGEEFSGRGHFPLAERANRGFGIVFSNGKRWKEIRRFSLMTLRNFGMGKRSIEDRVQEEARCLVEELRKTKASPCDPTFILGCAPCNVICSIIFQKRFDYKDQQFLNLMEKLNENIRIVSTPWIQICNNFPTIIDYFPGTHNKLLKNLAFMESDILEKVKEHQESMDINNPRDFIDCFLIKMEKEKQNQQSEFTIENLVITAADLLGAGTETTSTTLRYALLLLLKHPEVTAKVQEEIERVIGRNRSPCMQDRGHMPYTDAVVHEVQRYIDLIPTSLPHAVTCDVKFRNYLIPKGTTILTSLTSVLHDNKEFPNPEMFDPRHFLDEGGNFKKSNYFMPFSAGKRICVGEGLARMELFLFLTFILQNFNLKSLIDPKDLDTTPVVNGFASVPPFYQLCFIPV
Cytochrome P450 3A4 (Homo sapiens), sequence (P08684 whole entry, looked up): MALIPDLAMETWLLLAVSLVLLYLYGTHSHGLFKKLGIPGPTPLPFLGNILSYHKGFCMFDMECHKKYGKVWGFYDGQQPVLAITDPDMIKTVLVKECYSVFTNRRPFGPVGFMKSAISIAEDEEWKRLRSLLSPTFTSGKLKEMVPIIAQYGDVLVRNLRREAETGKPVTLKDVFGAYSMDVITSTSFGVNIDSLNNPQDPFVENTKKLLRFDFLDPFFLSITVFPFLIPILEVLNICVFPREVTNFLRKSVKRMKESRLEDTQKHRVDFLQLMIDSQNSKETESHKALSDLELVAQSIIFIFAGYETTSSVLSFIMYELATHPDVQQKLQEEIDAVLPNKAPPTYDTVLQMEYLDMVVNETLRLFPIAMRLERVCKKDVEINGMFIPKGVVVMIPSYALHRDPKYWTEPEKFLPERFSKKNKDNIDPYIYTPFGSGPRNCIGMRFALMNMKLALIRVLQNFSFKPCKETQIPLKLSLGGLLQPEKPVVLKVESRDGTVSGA

Take `C[C@H]1[C@H](NC(=O)/C(=N/OC(C)(C)C(=O)O)c2csc(N)n2)C(=O)N1S(=O)(=O)O` (stereo in doubt): the Potency result in [1], in test [3], in [5], in [6], in test [7] and in [8] was “inactive” each time. The Potency entry in test [9] is “inactive”. Also, the compound was classed as inactive in test [2]. For the same compound, the max activation in [4] was -2.74%.

On to `CNC(=O)Nc1ccc(Cl)c(Cl)c1`, for which the Potency result in test [1], in [3] and in test [5] was “inactive” throughout. Also, in test [2], the result was inactive. Also, the figures for the Potency in [6] and in test [10] were 28.3 µM (active) and 5.03 µM (active), respectively.

`O=C(c1ccccc1)C1(O)CCCCC1`: the Potency entry in [1], in test [3], in test [11], in test [5], in test [8] and in test [9] was “inactive” throughout. For the same compound, the call in [2] was inactive. Further, the Potency in test [6] was 11.2 µM (active); in test [7] it was 35.6 µM (active).

`COc1c(N2CCNC(C)C2)c(F)cc2c(=O)c(C(=O)O)cn(C3CC3)c12` (configuration not stated): the Potency entry in [1], in test [3], in test [11], in [5], in [6] and in test [7] was “inactive” each time. In addition, the Potency entry in test [10], in test [8] and in test [9] was “inactive” throughout.

With `C=CCCC(=O)O`, the Potency result in test [1], in test [3], in test [5], in test [6], in [7] and in test [10] was “inactive” in each case. Also, the Potency result in [8] and in test [9] was “inactive” throughout. For the same compound, in test [2], the result was inactive.

Take `Cc1ccc(C(=O)Nc2ccc(S(=O)(=O)O)c3cc(S(=O)(=O)O)cc(S(=O)(=O)O)c23)cc1NC(=O)c1cccc(NC(=O)Nc2cccc(C(=O)Nc3cc(C(=O)Nc4ccc(S(=O)(=O)O)c5cc(S(=O)(=O)O)cc(S(=O)(=O)O)c45)ccc3C)c2)c1`: the Potency entry in test [1], in [3], in [11], in test [12], in test [13] and in [7] was “inactive” throughout. Besides, the Potency entry in [8] and in test [9] was “inactive” throughout. Further, in test [2], the compound was called inactive. In addition, the max activation in test [4] was -1.36%.

Turning to `O=C(c1ccccc1O)c1ccccc1O`, the compound was classed as inactive in [2]. Moreover, the Potency result in test [3] and in test [8] was “inactive” each time. The Potency was 24.9 µM (active) in test [5], 11.1 µM (active) in [6], 62.6 µM (active) in test [7] and 3.52 µM (active) in test [10].

Turning to `CC(=O)OCC(=O)[C@@]1(O)[C@H](C)C[C@H]2[C@@H]3CCC4=CC(=O)C=C[C@]4(C)[C@@]3(F)[C@@H](O)C[C@@]21C`, the Potency result in test [1], in test [3], in test [11], in test [12], in test [13] and in test [5] was “inactive” throughout. In addition, the Potency entry in [6], in test [10] and in test [8] was “inactive” throughout. The result in test [2] was inactive.

Regarding `CCCCN1C=CN(C)C1`, the activity change, negative = cytotoxicity in test [1] is 5.38% [at 19 µM]; in [3], -0.522% [at 19 µM]. The caspase-3/7 activation in [2] is 0.127% [at 19 µM]. Besides, in test [11], the activation was 3.9% [at 19 µM]. Moreover, the activity change, negative = inhibition is -17.2% [at 23.6 µM] in test [5] and -0.505% [at 15.8 µM] in [8].

For the compound `CCCCCCCCN1CCCC1=O`, the Potency entry in test [1], in test [3], in [5], in test [8] and in test [9] was “inactive” throughout. Besides, the compound was classed as inactive in test [2]. The Potency in [11] was 24.3 µM (active); in [6], 10 µM (active).

In the case of `Cc1ccc(-c2ncc(Cl)cc2-c2ccc(S(C)(=O)=O)cc2)cn1`, the Potency entry in test [1], in test [3], in test [11], in [13], in test [6] and in test [10] was “inactive” throughout. Moreover, the Potency entry in test [8] is “inactive”. Besides, in [2], the call was inactive. In test [4], the max activation was 7.56%. In addition, the Potency in test [7] is 17.4 µM (active).

For `CCCCCCCCCCCCSC`, the Potency result in test [1], in test [3], in test [11], in test [5], in [6] and in test [7] was “inactive” throughout. Besides, the Potency entry in test [8] and in [9] was “inactive” throughout. The call in test [2] was inactive.
